Assays:
Settings in all cases: Compound Concentration (nM):1000
[1] = tested on: PAK1
[2] = tested on: PAK2
[3] = tested on: PAK3
[4] = tested on: PAK4
[5] = tested on: PAK6
[6] = tested on: PAK7
[7] = tested on: T1, PCTK1
T1 construct: gene CDK16

[8] = tested on: T2, PCTK2
T2 construct: gene CDK17

[9] = tested on: T3, PCTK3
T3 construct: gene CDK18

[10] = tested on: PDGFRA
[11] = tested on: PDGFRB
[12] = tested on: PDPK1
[13] = tested on: T4, PFCDPK1(P.falciparum)
T4 construct: gene CDPK1

[14] = tested on: T5, PFPK5(P.falciparum)
T5 construct: gene MAL13P1.279

[15] = tested on: T6, PFTAIRE2
T6 construct: gene CDK15

[16] = tested on: T7, PFTK1
T7 construct: gene CDK14

[17] = tested on: PHKG1
[18] = tested on: PHKG2
[19] = tested on: PIK3C2B
[20] = tested on: PIK3C2G
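Note: KINOMEscan scanMAX binding as percent activity remaining versus control; lower means stronger binding.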

Row | SMILES | Percent Control [1] | Percent Control [2] | Percent Control [3] | Percent Control [4] | Percent Control [5] | Percent Control [6] | Percent Control [7] | Percent Control [8] | Percent Control [9] | Percent Control [10] | Percent Control [11] | Percent Control [12] | Percent Control [13] | Percent Control [14] | Percent Control [15] | Percent Control [16] | Percent Control [17] | Percent Control [18] | Percent Control [19] | Percent Control [20]
1 | NS(=O)(=O)c1ccc(N/N=C2\C(=O)Nc3ccc(Cl)cc32)cc1 [GW280670X] | 100% | 100% | 100% | 100% | 100% | 100% | 26% | 100% | 100% | 28% | 29% | 100% | 81% | 100% | 100% | 100% | 100% | 100% | 100% | 88%
2 | CCc1ccc(Oc2nccc(-c3c(-c4ccc(F)cc4)ncn3C3CCNCC3)n2)cc1 [SB-242719] | 100% | 100% | 71% | 100% | 82% | 98% | 87% | 100% | 94% | 100% | 81% | 86% | 66% | 87% | 93% | 86% | 90% | 72% | 100% | 93%
3 | CC1=C(C(=O)Nc2ccc3[nH]ncc3c2)C(c2ccc(Cl)c(Cl)c2)CC(=O)N1 (stereo not shown) [GSK299115A] | 94% | 84% | 96% | 82% | 79% | 91% | 85% | 100% | 93% | 100% | 99% | 100% | 87% | 71% | 66% | 49% | 100% | 84% | 84% | 77%
4 | COc1cccc(-n2ncc3c(N/N=C/c4ccncc4)ncnc32)c1 [GW784752X] | 100% | 100% | 100% | 100% | 96% | 100% | 25% | 70% | 100% | 36% | 60% | 92% | 33% | 100% | 74% | 95% | 37% | 93% | 100% | 98%
5 | COc1cc(N2CCN(C(C)C)CC2)ccc1Nc1nc(Nc2ccc(F)cc2C(=O)NC[C@@H](O)CO)c2cc[nH]c2n1 [GSK1392956A] | 100% | 100% | 100% | 100% | 89% | 67% | 82% | 100% | 100% | 91% | 100% | 91% | 94% | 74% | 100% | 100% | 29% | 39% | 100% | 96%
6 | CCS(=O)(=O)c1ccc(OC)c(Nc2ncc(-c3cccc(F)c3)o2)c1 [GW621970X] | 100% | 100% | 100% | 100% | 100% | 100% | 100% | 100% | 81% | 49% | 5.4% | 100% | 4.1% | 100% | 100% | 95% | 100% | 100% | 100% | 100%
7 | Cl.O=S1CCN(Cc2ccc(-c3ccc4ncnc(Nc5ccc(OCc6ccccc6)c(F)c5)c4c3)o2)CC1 [GW576924A] | 100% | 100% | 78% | 100% | 100% | 100% | 100% | 100% | 100% | 84% | 100% | 100% | 83% | 100% | 100% | 100% | 100% | 100% | 100% | 78%
8 | CCn1c(-c2nonc2N)nc2c(C#CC(C)(C)O)nc(OCCNC)cc21.Cl [GSK949675] | 100% | 52% | 100% | 75% | 60% | 46% | 82% | 100% | 100% | 100% | 100% | 79% | 100% | 100% | 100% | 100% | 100% | 100% | 82% | 100%
9 | COC(=O)Nc1nc2ccc(Oc3ccc(NC(=O)Nc4cc(C(F)(F)F)ccc4F)cc3)cc2s1.Cl [GW693917A] | 100% | 100% | 43% | 100% | 82% | 91% | 74% | 72% | 78% | 11% | 0.1% | 95% | 77% | 77% | 27% | 56% | 100% | 90% | 100% | 87%
10 | O=C1Nc2ccc(C(=O)c3ccco3)cc2C1=Cc1cc(Cl)c(O)c(Cl)c1 [GW406108X] | 100% | 80% | 100% | 100% | 80% | 100% | 100% | 100% | 91% | 79% | 88% | 97% | 9.5% | 93% | 100% | 89% | 100% | 70% | 12% | 39%
11 | CCS(=O)(=O)c1ccc(OC)c(Nc2ncc(-c3cccc(OC)c3)o2)c1 [GW580509X] | 100% | 100% | 100% | 100% | 96% | 100% | 100% | 100% | 100% | 69% | 9.7% | 100% | 7.8% | 100% | 100% | 100% | 100% | 100% | 100% | 97%
12 | NS(=O)(=O)c1ccc(N/N=C2\C(=O)Nc3ccc(C(=O)NCc4ccncc4)cc32)cc1 [GW300657X] | 100% | 100% | 63% | 100% | 81% | 87% | 0.2% | 22% | 68% | 27% | 74% | 65% | 85% | 57% | 49% | 73% | 100% | 70% | 100% | 86%
13 | CN(C)c1cc2c(Nc3ccc4c(cnn4Cc4ccccc4)c3)ncnc2cn1 [GW282974X] | 89% | 79% | 26% | 98% | 87% | 88% | 87% | 100% | 100% | 100% | 98% | 100% | 32% | 94% | 79% | 100% | 91% | 83% | 35% | 89%
14 | Nc1ncnc2occ(-c3ccc(NC(=O)Nc4cc(C(F)(F)F)ccc4F)cc3)c12 [GW770249X] | 100% | 100% | 31% | 100% | 100% | 100% | 82% | 29% | 31% | 1.4% | 0% | 57% | 83% | 100% | 46% | 18% | 100% | 100% | 100% | 88%
15 | COc1cc(C=NNc2ncnc3c2cnn3-c2ccccc2)ccc1O [GW513184X] | 100% | 100% | 50% | 100% | 100% | 100% | 29% | 38% | 84% | 63% | 40% | 100% | 100% | 100% | 100% | 91% | 100% | 100% | 71% | 100%
16 | NS(=O)(=O)c1ccc(N/N=C2\C(=O)Nc3ccc(C(=O)NCCc4c[nH]cn4)cc32)cc1 [GW300660X] | 100% | 81% | 100% | 100% | 100% | 100% | 2.2% | 100% | 100% | 54% | 100% | 97% | 69% | 78% | 100% | 100% | 100% | 71% | 100% | 86%
17 | CC(C)COC(=O)c1ccc2c(c1)/C(=C/Nc1ccc(S(N)(=O)=O)cc1)C(=O)N2 [GW416981X] | 100% | 100% | 100% | 100% | 100% | 97% | 0.6% | 16% | 60% | 55% | 57% | 55% | 71% | 100% | 75% | 89% | 100% | 54% | 100% | 97%
18 | C[C@@H](Oc1cc(-n2cnc3ccc(OC4CCN(C)CC4)cc32)sc1C(N)=O)c1ccccc1Cl [GSK579289A] | 100% | 84% | 0% | 100% | 75% | 74% | 94% | 94% | 86% | 54% | 12% | 100% | 74% | 76% | 74% | 95% | 86% | 81% | 32% | 78%
19 | CC1=C(C(=O)Nc2ccc3[nH]ncc3c2)C(c2ccc3ccccc3c2)CC(=O)N1 (stereo not shown) [GSK270822A] | 85% | 93% | 79% | 85% | 89% | 83% | 89% | 100% | 96% | 100% | 74% | 100% | 66% | 70% | 60% | 64% | 100% | 100% | 92% | 79%
20 | COc1cc(/C=N/Nc2ncnc3[nH]ncc23)ccc1O [GW578748X] | 100% | 97% | 58% | 100% | 100% | 100% | 100% | 100% | 100% | 7.6% | 38% | 83% | 18% | 100% | 96% | 100% | 100% | 88% | 72% | 51%

Reference: paper PMC7826789 (International Journal of Molecular Sciences, 2021)
